Counter-ions that a name gives are not always drawn.
System: HL-1
Assay: relative cell viability (CellTiter-Glo) vs DMSO control (% of DMSO control); higher = more viable cells
In short: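 One day after HL-1 mouse atrial cardiomyocytes were plated (1000 cells per well, 384-well plates) with compounds at 40, 200, 1000 or 5000 nM in 0.01% DMSO, they were transferred to a hypoxic workstation at 1% O2. After 48 h there, the cells were reoxygenated for 24 h in a normal incubator, and comparison cells stayed in normoxia throughout the same time. Cell viability was quantified with CellTiter-Glo luminescence and normalised to vehicle-treated control cells.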

[1] = oxygen condition: hypoxia 48 h (1% O2) + reoxygenation 24 h, 40 nM
[2] = oxygen condition: hypoxia 48 h (1% O2) + reoxygenation 24 h, 200 nM
[3] = oxygen condition: hypoxia 48 h (1% O2) + reoxygenation 24 h, 1000 nM
[4] = oxygen condition: hypoxia 48 h (1% O2) + reoxygenation 24 h, 5000 nM
[5] = oxygen condition: normoxia 72 h, 40 nM
[6] = oxygen condition: normoxia 72 h, 200 nM
[7] = oxygen condition: normoxia 72 h, 1000 nM
[8] = oxygen condition: normoxia 72 h, 5000 nM

| SMILES | relative cell viability [1] | relative cell viability [2] | relative cell viability [3] | relative cell viability [4] | relative cell viability [5] | relative cell viability [6] | relative cell viability [7] | relative cell viability [8] |
| --- | --- | --- | --- | --- | --- | --- | --- | --- |
| O=NO [Sodium nitrite] | 109 | 110 | 116 | 122 | 109 | 116 | 107 | 114 |
| CCCCN1CCCCC1C(=O)Nc1c(C)cccc1C (stereo unspecified) [Bupivacaine hydrochloride] | 107 | 105 | 102 | 104 | 105 | 105 | 106 | 102 |
| C[C@@](Cc1ccc(O)c(O)c1)(NN)C(=O)O [Carbidopa] | 101 | 100 | 101 | 106 | 96.4 | 96.4 | 102 | 110 |
| CCOc1cc(CC(=O)N[C@@H](CC(C)C)c2ccccc2N2CCCCC2)ccc1C(=O)O [Repaglinide] | 84.4 | 97.2 | 109 | 109 | 67.6 | 110 | 114 | 115 |
| COC(=O)N[C@H](C(=O)N[C@@H](Cc1ccccc1)[C@@H](O)CN(Cc1ccc(-c2ccccn2)cc1)NC(=O)[C@@H](NC(=O)OC)C(C)(C)C)C(C)(C)C [Atazanavir sulfate] | 104 | 101 | 105 | 108 | 101 | 97 | 98.5 | 116 |
| CNS(=O)(=O)Cc1ccc2[nH]cc(CCN(C)C)c2c1 [Sumatriptan succinate] | 107 | 109 | 100 | 110 | 102 | 100 | 108 | 104 |
| O=C(Nc1ccccc1)OCC(CN1CCCCC1)OC(=O)Nc1ccccc1 (stereo unspecified) [Diperodon HCl] | 103 | 101 | 104 | 98.6 | 87.5 | 107 | 103 | 109 |
| CCOc1nc2cccc(C(=O)OC(C)OC(=O)OC3CCCCC3)c2n1Cc1ccc(-c2ccccc2-c2nn[nH]n2)cc1 (stereo unspecified) [Candesartan cilexetil] | 106 | 104 | 97.6 | 4.71 | 98 | 102 | 101 | 4.11 |
| O=C(O)Cc1cc(I)c(Oc2ccc(O)c(I)c2)c(I)c1 [Tiratricol] | 96.6 | 99.5 | 104 | 119 | 103 | 103 | 101 | 126 |
| C=C[C@]1(C)C[C@@H](OC(=O)CS[C@@H]2C[C@H]3CC[C@@H](C2)N3C)[C@]2(C)[C@H](C)CC[C@]3(CCC(=O)[C@H]32)[C@@H](C)[C@@H]1O [Retapamulin] | 104 | 104 | 105 | 108 | 98.3 | 97.1 | 89.2 | 81.7 |
| O=P(O)(O)C(O)(Cc1cccnc1)P(=O)(O)O [Risedronate sodium] | 103 | 112 | 107 | 122 | 111 | 107 | 121 | 116 |
| CC1=C(/C=C/C(C)=C/C=C/C(C)=C/C=C/C=C(C)/C=C/C=C(C)/C=C/C2=C(C)CCCC2(C)C)C(C)(C)CCC1 [Beta Carotene] | 96.9 | 95.3 | 99.9 | 104 | 104 | 92.9 | 104 | 104 |
| CN(C)CCCN1c2ccccc2Sc2ccc(C(F)(F)F)cc21 [Triflupromazine HCl] | 98.8 | 105 | 102 | 106 | 102 | 99.3 | 101 | 106 |
| CCNC(=O)CCC/C=C\C[C@@H]1[C@@H](/C=C/[C@@H](O)CCc2ccccc2)[C@H](O)C[C@@H]1O [Bimatoprost] | 104 | 107 | 108 | 105 | 104 | 101 | 105 | 107 |
| COc1cc2nc(N3CCN(C(=O)c4ccco4)CC3)nc(N)c2cc1OC [Prazosin HCl] | 102 | 101 | 109 | 109 | 101 | 100 | 106 | 109 |
| CCN1CCCC1CNC(=O)c1cc(S(=O)(=O)CC)c(N)cc1OC (stereo unspecified) [Amisulpride] | 103 | 104 | 111 | 108 | 104 | 107 | 119 | 111 |
| Nc1[nH]cnc2ncnc1-2 [Adenine] | 101 | 97.9 | 98.1 | 109 | 102 | 95.5 | 98.6 | 106 |
| CN(N=O)C(=O)N[C@@H](C=O)[C@@H](O)[C@H](O)[C@H](O)CO [Streptozotocin] | 103 | 103 | 99.8 | 109 | 99.9 | 109 | 104 | 102 |
| Cc1nccn1CC1CCc2c(c3ccccc3n2C)C1=O (stereo unspecified) [Ondansetron] | 99.4 | 103 | 102 | 109 | 102 | 99.7 | 101 | 107 |
| N=C(N)NC(=N)NCCc1ccccc1 [Phenformin hydrochloride] | 101 | 95.3 | 99.6 | 74.1 | 101 | 103 | 104 | 71.8 |
| CC[C@]1(O)C[C@H]2CN(CCc3c([nH]c4ccccc34)[C@@](C(=O)OC)(c3cc4c(cc3OC)N(C=O)[C@H]3[C@@](O)(C(=O)OC)[C@H](OC(C)=O)[C@]5(CC)C=CCN6CC[C@]43[C@@H]65)C2)C1 [Vincristine] | 38.3 | 40.4 | 44.4 | 42 | 32.5 | 29.1 | 32.3 | 41.1 |

| SMILES | relative cell viability [1] | relative cell viability [2] | relative cell viability [3] | relative cell viability [4] | relative cell viability [5] | relative cell viability [6] | relative cell viability [7] | relative cell viability [8] |
| --- | --- | --- | --- | --- | --- | --- | --- | --- |
| C[C@H]1O[C@H](O[C@H]2[C@H](O)[C@@H](O)[C@@H](O[C@H]3[C@H](O)[C@@H](O)C(O)O[C@@H]3CO)O[C@@H]2CO)[C@H](O)[C@@H](O)[C@@H]1N[C@H]1C=C(CO)[C@@H](O)[C@H](O)[C@H]1O (stereo partly specified) [Acarbose] | 106 | 108 | 108 | 107 | 106 | 107 | 111 | 107 |
| CCOc1nc2cccc(C(=O)OCc3oc(=O)oc3C)c2n1Cc1ccc(-c2ccccc2-c2noc(=O)[nH]2)cc1 [Azilsartan Medoxomil] | 101 | 99.2 | 116 | 116 | 93.4 | 103 | 100 | 114 |
| Nc1ccn([C@@H]2O[C@H](CO)[C@@H](O)[C@H]2O)c(=O)n1 [Cytidine] | 101 | 101 | 105 | 106 | 106 | 107 | 101 | 106 |
| CCOC(=O)C1=C[C@@H](OC(CC)CC)[C@H](NC(C)=O)[C@@H](N)C1 [Oseltamivir phosphate] | 94.9 | 99.4 | 99.5 | 111 | 103 | 101 | 105 | 111 |
| CCC[C@H](N[C@@H](C)C(=O)N1[C@H](C(=O)O)C[C@@H]2CCCC[C@@H]21)C(=O)OCC [Perindopril Erbumine] | 110 | 81 | 107 | 115 | 109 | 111 | 111 | 114 |
| CCCCc1oc2ccc(NS(C)(=O)=O)cc2c1C(=O)c1ccc(OCCCN(CCCC)CCCC)cc1 [Dronedarone HCl] | 99.9 | 99.6 | 102 | 105 | 99.8 | 110 | 102 | 95 |
| CC(C)[C@H](N)C(=O)OCC(CO)OCn1cnc2c(=O)nc(N)[nH]c21 (stereo partly specified) [valganciclovir hydrochloride] | 107 | 107 | 107 | 121 | 108 | 110 | 114 | 115 |
| CN(C)/N=N/c1[nH]cnc1C(N)=O [Dacarbazine] | 97.5 | 107 | 110 | 113 | 105 | 106 | 107 | 113 |
| COc1ccc2cc1Oc1ccc(cc1)C[C@H]1c3c(cc4c(c3Oc3cc5c(cc3OC)CCN(C)[C@@H]5C2)OCO4)CCN1C [Cepharanthine] | 98.8 | 91.7 | 87 | 49.8 | 99.4 | 86.8 | 87.5 | 11.3 |
| O=S(=O)(O)Oc1ccc(C(c2ccc(OS(=O)(=O)O)cc2)c2ccccn2)cc1 [Sodium Picosulfate] | 107 | 109 | 108 | 116 | 110 | 111 | 112 | 116 |
| NC(=O)c1ncn([C@@H]2O[C@H](CO)[C@@H](O)[C@H]2O)n1 [Ribavirin] | 102 | 96.2 | 108 | 101 | 100 | 104 | 109 | 107 |
| CC[C@H]1OC(=O)[C@H](C)[C@@H](O[C@H]2C[C@@](C)(OC)[C@@H](O)[C@H](C)O2)[C@H](C)[C@@H](O[C@@H]2O[C@H](C)C[C@H](N(C)C)[C@H]2O)[C@](C)(O)C[C@@H](C)/C(=N\OCOCCOC)[C@H](C)[C@@H](O)[C@]1(C)O [Roxithromycin] | 101 | 106 | 101 | 106 | 101 | 100 | 103 | 112 |
| CCCC(CCC)C(=O)O[C@H]1C[C@H]2CC[C@@H](C1)[N+]2(C)C [Anisotropine Methylbromide] | 104 | 101 | 93.2 | 97.8 | 96.3 | 93.7 | 84.7 | 109 |
| CN(C)c1nc(N(C)C)nc(N(C)C)n1 [Altretamine] | 102 | 109 | 115 | 109 | 115 | 103 | 108 | 122 |
| CN1C2CCCC1CC(NC(=O)c1nn(C)c3ccccc13)C2 (stereo unspecified) [Granisetron HCl] | 103 | 102 | 106 | 101 | 101 | 102 | 105 | 102 |
| CN(C)CCc1c[nH]c2ccc(Cn3cncn3)cc12 [Rizatriptan Benzoate] | 103 | 108 | 110 | 107 | 109 | 104 | 110 | 113 |
| CC(C)(CO)[C@@H](O)C(=O)NCCC(=O)O [Pantothenic acid] | 100 | 103 | 104 | 108 | 100 | 101 | 99.5 | 106 |
| CCCCCCCCCCC[C@@H](C[C@@H]1OC(=O)[C@H]1CCCCCC)OC(=O)[C@H](CC(C)C)NC=O [Orlistat] | 104 | 115 | 94.9 | 107 | 108 | 112 | 102 | 103 |
| O=C(CCNNC(=O)c1ccncc1)NCc1ccccc1 [Nialamide] | 107 | 109 | 108 | 113 | 96.2 | 105 | 104 | 138 |
| CC(=O)Nc1ccccc1 [Acetanilide] | 96.5 | 98.9 | 100 | 111 | 101 | 94.9 | 98 | 105 |
| O=c1c(-c2ccc(O)cc2)coc2cc(O)ccc12 [Daidzein] | 107 | 102 | 105 | 113 | 107 | 107 | 105 | 118 |

Source: the supplement of paper PMC8371130
